Consider 21 compounds from PubChem BioAssay (EPA / NIEHS).

Records with an inconclusive call do not appear. The source made the active and inactive calls. The calls were made as follows: active = hit-call score of the fitted dose curve at least 0.9, where 1 is the maximum; inconclusive = response in the unintended direction; inactive = score below 0.9.

Test [1] has as its target human Matrix Metalloproteinase-9 (MMP9), MMP9 (gene 4318) (UniProt P14780). The experiment in a line: NVS_ENZ_hMMP9: NovaScreen (NVS) Enzymatic Assay for human Matrix Metalloproteinase-9 (MMP9) (AID 2283190).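 Also: cell-free recombinant MMP9 protease activity read by fluorescent substrate signal; active means inhibition seen as loss of fluorescence signal versus DMSO.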 The gist of the method: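 Inhibition was scored as loss of fluorescence signal against DMSO controls. The recombinant protease was exposed to chemicals for 1 hour before reading; initial testing used 25 uM in duplicate.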

The target in test [2] is human Phosphatase and Tensin Homolog (PTEN), PTEN (gene 5728) (UniProt P60484). Description: NVS_ENZ_hPTEN: NovaScreen (NVS) Enzymatic Assay for human Phosphatase and Tensin Homolog (PTEN) (AID 2283203). The gist of the method:
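Cell-free recombinant human PTEN with fluorescent substrate; product separated by electrophoretic mobility shift and read by fluorescence 1 h after dosing. Primary screen in duplicate at 25 uM, actives followed in concentration series versus DMSO.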

Test [3] addresses human Matrix Metalloproteinase-2 (MMP2), MMP2 (gene 4313) (UniProt P08253). Description: NVS_ENZ_hMMP2: NovaScreen (NVS) Enzymatic Assay for human Matrix Metalloproteinase-2 (MMP2) (AID 2283184). The gist of the method:
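Cell-free recombinant MMP2 activity with a fluorescent substrate, read 1 h after dosing. Primary screen in duplicate at 25 uM; actives then run in concentration series; loss of signal fitted versus DMSO.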

Test [4] has as its target human Phosphoinositide 3-kinase alpha (PI3Ka), PIK3CA (gene 5290) (UniProt P42336). Description: NVS_ENZ_hPI3Ka: NovaScreen (NVS) Enzymatic Assay for human Phosphoinositide 3-kinase alpha (PI3Ka) (AID 2283196). The gist of the method: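 Chemicals were first screened at 25 uM in duplicate, then hits were run as concentration series up to 50 uM. Enzyme activity was measured by fluorescence after mobility-shift separation, with loss of signal relative to DMSO taken as activity.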

Test [5] deals with human Protein Tyrosine Phosphatase Non-receptor Type 1 (PTPN1), PTPN1 (gene 5770) (UniProt P18031). The experiment in a line: NVS_ENZ_hPTPN1: NovaScreen (NVS) Enzymatic Assay for human Protein Tyrosine Phosphatase Non-receptor Type 1 (PTPN1) (AID 2283201). The gist of the method: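 Cell-free fluorogenic-substrate activity assay on recombinant enzyme, read 1.33 h after dosing by fluorescence and electrophoretic mobility shift; loss of signal vs DMSO baseline. Primary screen in duplicate at 25 uM, hits then run in concentration-response up to 50 uM.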

In test [6] the target is human Matrix Metalloproteinase-7 (MMP7), MMP7 (gene 4316) (UniProt P09237). Description: NVS_ENZ_hMMP7: NovaScreen (NVS) Enzymatic Assay for human Matrix Metalloproteinase-7 (MMP7) (AID 2283183). The method, boiled down: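 Cell-free fluorescence enzymatic assay read 1 h after compound addition, activity loss analyzed against DMSO. Primary duplicate testing at 25 uM; compounds meeting threshold rerun in singleton concentration-response up to 50 uM.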
Sequence of human Matrix Metalloproteinase-7 (MMP7), MMP7 (gene 4316) (P09237 whole entry, looked up): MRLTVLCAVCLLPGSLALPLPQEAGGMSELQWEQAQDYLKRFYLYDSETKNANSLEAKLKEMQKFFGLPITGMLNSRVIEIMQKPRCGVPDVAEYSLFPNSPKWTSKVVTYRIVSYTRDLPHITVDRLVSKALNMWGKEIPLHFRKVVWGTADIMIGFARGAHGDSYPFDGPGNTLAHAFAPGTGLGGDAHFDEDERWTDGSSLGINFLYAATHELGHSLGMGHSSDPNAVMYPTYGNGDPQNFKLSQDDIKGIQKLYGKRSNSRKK

A further test deals with PPP2CA (gene 5515) (UniProt P67775). Description: NVS_ENZ_hPPP2CA: NovaScreen (NVS) Enzymatic Assay for human Protein Phosphatase 2 Aatalytic subunit Alpha (PPP2CA) (AID 2283199). The gist of the method: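 Recombinant human PPP2CA with fluorescent substrate; product separated from substrate by electrophoretic mobility shift, read 1.33 h after dosing. Duplicate single-point at 25 uM, then singleton concentration-response up to 50 uM; loss of signal versus DMSO.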

Test [7] addresses human Matrix Metalloproteinase-1 (MMP1), MMP1 (gene 4312) (UniProt P03956). Description: NVS_ENZ_hMMP1: NovaScreen (NVS) Enzymatic Assay for human Matrix Metalloproteinase-1 (MMP1) (AID 2283181). The gist of the method: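 Human MMP1 enzyme activity measured by fluorescence 1 h after dosing, cell-free, with a specific substrate. Screened in duplicate at 25 uM; hits (e.g. 30% inhibition) run in concentration-response up to 50 uM; loss of signal versus DMSO.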

Test [8] has as its target human Phosphodiesterase 10 (PDE10), PDE10A (gene 10846) (UniProt Q9Y233). The experiment in a line: NVS_ENZ_hPDE10: NovaScreen (NVS) Enzymatic Assay for human Phosphodiesterase 10 (PDE10) (AID 2283195). The method, boiled down: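 Fluorescence/mobility-shift readout of PDE10A enzyme activity, taken 1 h post-dosing. Primary screen in duplicate at 25 uM; actives (e.g. ≥30% inhibition) retested as singleton concentration-response, top concentration 50 uM.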

For test [9], the target named is Serine/threonine-protein phosphatase PP1-alpha catalytic subunit (Homo sapiens) (UniProt P62136). Description: NVS_ENZ_hPPP1CA: NovaScreen (NVS) Enzymatic Assay for human Protein Phosphatase 1 Aatalytic subunit Alpha (PPP1CA) (AID 2283200). The gist of the method:
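Recombinant enzyme activity read by fluorescence with electrophoretic mobility shift separating substrate from product, 1.33 h after dosing; loss of signal vs DMSO baseline. Primary screen in duplicate at 25 uM; actives retested in concentration-response up to 50 uM.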

Test [10] has as its target human Phosphodiesterase 5 (PDE5), PDE5A (gene 8654) (UniProt O76074). The experiment in a line: NVS_ENZ_hPDE5: NovaScreen (NVS) Enzymatic Assay for human Phosphodiesterase 5 (PDE5) (AID 2283194). The method, boiled down: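 Recombinant human PDE5 with specific substrate, read 1 h after dosing by fluorescence with electrophoretic mobility-shift separation of substrate and product. Initial single-concentration duplicate screen at 25 uM, actives followed in concentration series; loss of activity versus DMSO.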

Test [11] deals with human NIMA (Never In Mitosis Gene A)-Related Kinase 2 (NEK2), NEK2 (gene 4751) (UniProt P51955). The experiment in a line: NVS_ENZ_hNEK2: NovaScreen (NVS) Enzymatic Assay for human NIMA (Never In Mitosis Gene A)-Related Kinase 2 (NEK2) (AID 2283188). The method, boiled down: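 Cell-free NEK2 enzyme activity after 1 h exposure, read by fluorescence with electrophoretic mobility shift separating substrate and product. Primary screen in duplicate at 25 uM; actives then run as concentration series. Loss of signal versus DMSO scored.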

The target in test [12] is cAMP-dependent protein kinase catalytic subunit alpha (Homo sapiens) (UniProt P17612). The experiment in a line: NVS_ENZ_hPKA: NovaScreen (NVS) Enzymatic Assay for human Protein Kinase A (PKA) (AID 2283192). The method, boiled down: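 Recombinant human PKA with specific fluorescent substrate, product separated by electrophoretic mobility shift, read 1 h after dosing. Primary screen at 25 uM in duplicate; actives then run in concentration-response up to 50 uM, activity relative to DMSO.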

In test [13] the target is human Protein Phosphatase, Mg2+/Mn2+ Dependent 1A (PPM1A), PPM1A (gene 5494) (UniProt P35813). Description: NVS_ENZ_hPPM1A: NovaScreen (NVS) Enzymatic Assay for human Protein Phosphatase, Mg2+/Mn2+ Dependent 1A (PPM1A) (AID 2283198). The method, boiled down:
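Cell-free recombinant PPM1A phosphatase assay with fluorescent substrate, read 1 h after dosing by electrophoretic mobility shift. Chemicals screened in duplicate at 25 uM, then in concentration-response up to 50 uM; loss of activity versus DMSO.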

Test [14] deals with Tyrosine-protein phosphatase non-receptor type 11 (Homo sapiens) (UniProt Q06124). Description: NVS_ENZ_hPTPN11: NovaScreen (NVS) Enzymatic Assay for human Protein Tyrosine Phosphatase Non-receptor Type 11 (PTPN11) (AID 2283202). The method, boiled down:
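Recombinant human PTPN11 activity on a fluorescent substrate, with substrate/product separated by electrophoretic mobility shift; read 0.5 h after dosing, loss of signal vs DMSO. Duplicate 25 uM screen, then concentration-response up to 50 uM.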

By AC50 is commonly meant the concentration at which the activity in the assay is half-maximal.

Sequence of human Phosphoinositide 3-kinase alpha (PI3Ka), PIK3CA (gene 5290) (P42336 whole entry, looked up): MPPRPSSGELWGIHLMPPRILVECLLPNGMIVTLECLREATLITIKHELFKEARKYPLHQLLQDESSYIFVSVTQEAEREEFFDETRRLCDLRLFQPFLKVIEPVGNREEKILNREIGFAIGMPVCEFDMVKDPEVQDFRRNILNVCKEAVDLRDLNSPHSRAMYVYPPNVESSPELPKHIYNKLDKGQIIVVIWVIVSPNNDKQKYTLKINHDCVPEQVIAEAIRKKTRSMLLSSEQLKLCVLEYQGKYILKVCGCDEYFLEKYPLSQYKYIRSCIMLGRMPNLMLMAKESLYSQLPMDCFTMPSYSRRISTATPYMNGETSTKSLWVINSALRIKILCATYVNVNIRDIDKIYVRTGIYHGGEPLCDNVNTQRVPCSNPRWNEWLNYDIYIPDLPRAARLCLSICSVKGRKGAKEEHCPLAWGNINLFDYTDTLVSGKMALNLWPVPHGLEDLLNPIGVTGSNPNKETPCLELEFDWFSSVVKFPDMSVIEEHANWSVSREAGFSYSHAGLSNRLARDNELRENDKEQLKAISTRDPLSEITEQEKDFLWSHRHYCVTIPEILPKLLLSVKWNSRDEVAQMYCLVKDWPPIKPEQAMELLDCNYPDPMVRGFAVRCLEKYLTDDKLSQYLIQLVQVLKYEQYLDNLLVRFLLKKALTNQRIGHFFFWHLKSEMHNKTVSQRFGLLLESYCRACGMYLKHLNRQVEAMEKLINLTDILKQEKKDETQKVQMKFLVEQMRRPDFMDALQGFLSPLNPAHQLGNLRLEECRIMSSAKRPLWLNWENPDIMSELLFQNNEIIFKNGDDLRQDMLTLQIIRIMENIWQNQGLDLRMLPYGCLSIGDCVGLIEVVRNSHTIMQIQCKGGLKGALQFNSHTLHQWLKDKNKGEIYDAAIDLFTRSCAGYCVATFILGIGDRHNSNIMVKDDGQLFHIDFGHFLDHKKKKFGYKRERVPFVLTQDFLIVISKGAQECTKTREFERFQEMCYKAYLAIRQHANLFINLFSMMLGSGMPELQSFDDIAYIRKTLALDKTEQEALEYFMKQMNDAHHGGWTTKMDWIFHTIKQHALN
Sequence of human Matrix Metalloproteinase-2 (MMP2), MMP2 (gene 4313) (P08253 whole entry, looked up): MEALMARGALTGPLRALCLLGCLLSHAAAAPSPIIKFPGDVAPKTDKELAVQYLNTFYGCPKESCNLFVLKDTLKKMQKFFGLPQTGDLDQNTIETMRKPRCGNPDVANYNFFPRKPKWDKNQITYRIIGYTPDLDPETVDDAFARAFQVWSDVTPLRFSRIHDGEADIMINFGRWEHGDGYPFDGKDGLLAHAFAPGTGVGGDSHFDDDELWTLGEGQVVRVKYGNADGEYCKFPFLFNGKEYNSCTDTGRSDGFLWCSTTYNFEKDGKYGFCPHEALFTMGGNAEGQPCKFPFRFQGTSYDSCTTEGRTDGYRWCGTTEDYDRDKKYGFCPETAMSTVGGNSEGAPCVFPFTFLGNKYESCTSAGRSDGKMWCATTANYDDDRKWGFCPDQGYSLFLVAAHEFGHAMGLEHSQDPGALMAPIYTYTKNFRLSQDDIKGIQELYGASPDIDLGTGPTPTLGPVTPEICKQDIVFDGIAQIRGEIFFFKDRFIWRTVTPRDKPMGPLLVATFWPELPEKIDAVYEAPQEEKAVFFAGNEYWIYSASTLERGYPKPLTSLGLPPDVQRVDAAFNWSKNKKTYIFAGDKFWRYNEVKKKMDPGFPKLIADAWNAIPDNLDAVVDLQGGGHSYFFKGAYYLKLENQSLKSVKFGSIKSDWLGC
Sequence of human Matrix Metalloproteinase-9 (MMP9), MMP9 (gene 4318) (P14780 whole entry, looked up): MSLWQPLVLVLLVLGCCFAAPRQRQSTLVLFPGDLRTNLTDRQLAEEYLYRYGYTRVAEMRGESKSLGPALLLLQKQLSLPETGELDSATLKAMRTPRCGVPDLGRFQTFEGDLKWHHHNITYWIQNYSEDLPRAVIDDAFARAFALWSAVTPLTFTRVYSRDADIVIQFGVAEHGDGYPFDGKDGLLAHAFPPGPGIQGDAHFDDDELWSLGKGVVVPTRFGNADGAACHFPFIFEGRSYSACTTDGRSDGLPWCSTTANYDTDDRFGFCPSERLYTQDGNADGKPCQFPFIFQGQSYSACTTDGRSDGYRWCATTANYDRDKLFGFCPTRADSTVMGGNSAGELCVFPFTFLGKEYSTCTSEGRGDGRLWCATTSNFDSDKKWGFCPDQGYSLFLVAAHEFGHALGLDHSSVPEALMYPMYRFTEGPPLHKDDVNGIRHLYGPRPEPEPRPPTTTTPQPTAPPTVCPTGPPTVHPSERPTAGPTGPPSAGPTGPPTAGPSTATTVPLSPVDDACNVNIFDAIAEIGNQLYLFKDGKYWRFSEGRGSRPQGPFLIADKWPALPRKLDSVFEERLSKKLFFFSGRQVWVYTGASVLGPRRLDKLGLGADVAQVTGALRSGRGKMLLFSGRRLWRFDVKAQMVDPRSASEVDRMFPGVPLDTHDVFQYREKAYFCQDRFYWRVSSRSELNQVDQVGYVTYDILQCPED
Sequence of human Phosphodiesterase 10 (PDE10), PDE10A (gene 10846) (Q9Y233 whole entry, looked up): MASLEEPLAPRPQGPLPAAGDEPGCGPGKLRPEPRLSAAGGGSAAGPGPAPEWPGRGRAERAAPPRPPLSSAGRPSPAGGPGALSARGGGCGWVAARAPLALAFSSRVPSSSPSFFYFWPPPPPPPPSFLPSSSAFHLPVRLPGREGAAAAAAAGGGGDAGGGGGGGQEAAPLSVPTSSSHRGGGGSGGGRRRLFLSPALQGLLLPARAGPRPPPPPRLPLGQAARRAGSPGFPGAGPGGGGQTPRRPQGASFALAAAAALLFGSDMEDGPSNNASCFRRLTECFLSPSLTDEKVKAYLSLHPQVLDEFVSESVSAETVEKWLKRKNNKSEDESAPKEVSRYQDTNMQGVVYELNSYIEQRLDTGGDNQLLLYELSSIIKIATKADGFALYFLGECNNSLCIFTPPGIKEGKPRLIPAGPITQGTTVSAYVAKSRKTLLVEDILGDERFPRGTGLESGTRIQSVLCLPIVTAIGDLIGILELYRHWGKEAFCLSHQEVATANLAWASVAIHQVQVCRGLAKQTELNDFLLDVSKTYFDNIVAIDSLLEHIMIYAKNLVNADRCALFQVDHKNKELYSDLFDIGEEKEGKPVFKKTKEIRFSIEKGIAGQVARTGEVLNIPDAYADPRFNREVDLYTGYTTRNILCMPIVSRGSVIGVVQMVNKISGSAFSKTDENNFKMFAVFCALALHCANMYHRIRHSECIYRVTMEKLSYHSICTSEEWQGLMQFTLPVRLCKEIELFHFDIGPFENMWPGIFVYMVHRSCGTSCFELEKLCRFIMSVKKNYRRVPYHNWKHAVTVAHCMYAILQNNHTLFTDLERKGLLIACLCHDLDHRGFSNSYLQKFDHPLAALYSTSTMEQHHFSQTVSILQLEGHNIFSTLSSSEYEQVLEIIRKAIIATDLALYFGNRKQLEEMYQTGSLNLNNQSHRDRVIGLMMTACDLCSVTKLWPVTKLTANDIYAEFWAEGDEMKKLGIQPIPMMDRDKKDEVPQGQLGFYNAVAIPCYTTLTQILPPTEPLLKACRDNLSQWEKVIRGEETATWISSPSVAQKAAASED
Sequence of human Phosphatase and Tensin Homolog (PTEN), PTEN (gene 5728) (P60484 whole entry, looked up): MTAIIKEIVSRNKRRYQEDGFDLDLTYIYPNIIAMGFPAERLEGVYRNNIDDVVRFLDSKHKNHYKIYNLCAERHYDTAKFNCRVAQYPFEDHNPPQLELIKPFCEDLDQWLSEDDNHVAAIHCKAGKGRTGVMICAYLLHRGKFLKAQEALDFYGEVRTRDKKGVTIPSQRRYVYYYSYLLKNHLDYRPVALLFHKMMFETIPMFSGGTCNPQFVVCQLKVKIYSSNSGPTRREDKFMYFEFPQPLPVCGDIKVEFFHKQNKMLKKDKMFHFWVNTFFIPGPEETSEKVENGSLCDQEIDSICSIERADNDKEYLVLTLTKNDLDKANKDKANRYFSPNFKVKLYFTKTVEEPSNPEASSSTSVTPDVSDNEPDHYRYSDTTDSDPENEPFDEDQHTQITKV
Sequence of Serine/threonine-protein phosphatase PP1-alpha catalytic subunit (Homo sapiens) (P62136 whole entry, looked up): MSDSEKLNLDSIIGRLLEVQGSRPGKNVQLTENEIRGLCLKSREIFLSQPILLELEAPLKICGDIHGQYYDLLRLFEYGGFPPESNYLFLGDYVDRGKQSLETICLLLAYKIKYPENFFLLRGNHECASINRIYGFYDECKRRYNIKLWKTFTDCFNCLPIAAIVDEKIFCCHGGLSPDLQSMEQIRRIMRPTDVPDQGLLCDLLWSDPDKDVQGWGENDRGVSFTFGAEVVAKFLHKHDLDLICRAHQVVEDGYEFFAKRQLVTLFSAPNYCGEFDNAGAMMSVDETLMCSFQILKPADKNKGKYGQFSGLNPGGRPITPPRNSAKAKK
Sequence of human Protein Phosphatase, Mg2+/Mn2+ Dependent 1A (PPM1A), PPM1A (gene 5494) (P35813 whole entry, looked up): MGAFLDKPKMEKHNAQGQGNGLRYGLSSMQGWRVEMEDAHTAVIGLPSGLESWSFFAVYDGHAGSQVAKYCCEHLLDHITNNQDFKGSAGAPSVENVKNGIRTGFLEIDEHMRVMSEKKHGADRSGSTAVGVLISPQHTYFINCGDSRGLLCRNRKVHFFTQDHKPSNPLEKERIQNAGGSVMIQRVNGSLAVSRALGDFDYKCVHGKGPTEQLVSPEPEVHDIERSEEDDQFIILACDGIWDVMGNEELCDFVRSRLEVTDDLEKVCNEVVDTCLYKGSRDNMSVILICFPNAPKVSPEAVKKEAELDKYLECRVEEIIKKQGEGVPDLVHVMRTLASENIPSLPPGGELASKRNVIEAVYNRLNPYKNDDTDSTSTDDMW

`Nc1ccc(Cl)cc1`: the compound was classed as inactive in test [1]. For the compound `Cn1[nH]nnc1=S`, the AC50 in [2] was 1.08 µM (active). On to `c1nc[nH]n1`, for which, in test [3], the compound was classed as inactive. In the case of `O=P(OCC(Br)CBr)(OCC(Br)CBr)OCC(Br)CBr` (stereo not given), in [1], the AC50 was 4.32 µM (active).

On to `CCC1(c2ccccc2)C(=O)N=C(O)NC1=O` (stereo not given), for which the AC50 in test [3] was 15.4 µM (active). Moreover, the compound was classed as inactive in [1]. On to `COP(=O)(O)OC`, for which the AC50 in test [1] is 9.97 µM (active). `ClC1=C(Cl)C2(Cl)C3C(Cl)C(Cl)CC3C1(Cl)C2(Cl)Cl` (stereo not given): the result in test [4] and in test [5] was inactive.

As for `Cc1c([N+](=O)[O-])cc2c(c1[N+](=O)[O-])C(C)(C)CC2(C)C`, the AC50 in test [1] is 7.49 µM (active). For the compound `CCOP(=S)(OCC)SCSCC`, the result in test [6] and in test [3] was inactive.

Take `ClC(Cl)(Cl)c1ccccc1`: the call with PPP2CA (gene 5515) was inactive. Turning to `CCCN(CCC)c1c([N+](=O)[O-])cc(C(C)C)cc1[N+](=O)[O-]`, in test [7], the AC50 was 8.62 µM (active).

On to `N#C/C=C/c1ccccc1`, for which, in [8], the compound was called inactive. In the case of `Cc1cc(C)c(C(=O)P(=O)(c2ccccc2)c2ccccc2)c(C)c1`, the AC50 in test [8] is 687 nM (active). With `CCOC(=O)c1ccccc1C(=O)OCC`, the compound was called inactive in test [9]. For `CCCCN(CCCC)N=O`, the compound was classed as inactive in test [6] and in [4]. As for `CC(C)(C)c1ccc(O)cc1`, the compound was called inactive in test [9]. With `Nc1cc2c3c(c1)C(c1ccccc1)=N[C@@H](NC(=O)c1cccnc1)C(=O)N3CC2`, in test [10], the AC50 is 17.9 µM (active). For the compound `CCOc1ccc(C(C)(C)COCc2cccc(Oc3ccccc3)c2)cc1`, the outcome in test [6], in test [11], in [12] and in test [13] was inactive. Moreover, the AC50 in test [3] is 36 µM (active). For the compound `Clc1ccc(Oc2ccccc2)cc1`, in test [2], the call was inactive. For the compound `CC1(C)CN=C(NN=C(/C=C/c2ccc(C(F)(F)F)cc2)/C=C/c2ccc(C(F)(F)F)cc2)NC1`, the AC50 in test [4] is 14.1 µM (active); in test [14] it was 13.4 µM (active). Regarding `O=C(O)C(Cl)Cl`, the compound was called inactive in test [13].
